The values that follow come from article PMC5540273 (PLoS ONE, 2017).

Each structure is given as a SMILES string.

Some test systems named below: TRPM6; TSSK1B; TSSK3; TTK; TXK; TYRO3; ULK1; ULK2.
Conditions in all cases: concentration: 1 μM, replicates: in singlicate; n = 1
The subject of assay [1] is TYK2(JH1domain-catalytic).
Assay [2] has as its system TYK2(JH2domain-pseudokinase).
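Further: KINOMEscan kinase panel screen.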

Turning to `Nc1ncnc2c1ncn2-c1cccc(F)c1` [SKF-97560], the “%Inh” value in the assay on TRPM6 came out at 74%; with TSSK1B, 22%; in the assay with TSSK3, 20%; in the assay on TTK, 0%; in the assay with TXK, 0%; in assay [1], 38%. Also, the “%Inh” value was determined as 35% in [2], 9% in the assay on TYRO3, 7% in the assay on ULK1 and 26% with ULK2.
Turning to `COc1cccc(C2=C(N(C)c3ccccc3)C(=O)NC2=O)c1` [SB-334865], the “%Inh” value worked out at 26% with TRPM6; 0% in the assay on TSSK1B; 7% with TSSK3; 0% in the assay on TTK; 22% in the assay on TXK; 12% in assay [1]. Further, the “%Inh” value in assay [2] is 42%; in the assay on TYRO3, 0%; in the assay on ULK1 it was 19%; in the assay on ULK2 it was 0%.
Consider `Nc1n[nH]c2ncc(-c3ccccc3)cc12` [SB-517081], for which the “%Inh” value with TRPM6 was determined as 21%; with TSSK1B, 16%; in the assay on TSSK3 it was 4%; with TTK, 33%; with TXK, 0%; in [1], 45%. Moreover, the “%Inh” value in assay [2] stood at 92.7%; in the assay on TYRO3, 0%; with ULK1, 3%; in the assay on ULK2, 0%.
Regarding `Cl.c1ccc(Cn2cnc3cc(Nc4ncnc5ccccc45)ccc32)cc1` [GW272142], the “%Inh” value in the assay on TRPM6 is recorded as 0%; with TSSK1B it was 12%; in the assay with TSSK3, 10%; with TTK, 0%; with TXK, 0%; in [1], 13%. For the same molecule, the “%Inh” value in assay [2] was found to be 21%; in the assay with TYRO3 it was 0%; in the assay with ULK1, 7%; in the assay with ULK2 it was 0%.
For `CCC(=O)c1c(-c2ccccc2)c2cc(Cl)ccc2c(=O)n1Cc1cc(S(C)(=O)=O)n(CC(F)F)n1`, the “%Inh” value in the assay on TRPM6 turned out to be 10%; in the assay with TSSK1B, 0%; with TSSK3 it was 0%; in the assay on TTK, 0%; in the assay on TXK it was 6%; in assay [1], 0%. Also, the “%Inh” value (in assay [2]; with TYRO3; in the assay with ULK1; with ULK2) was 0% throughout.
Turning to `CCC(=O)c1c(-c2ccccc2)c2cc(Cl)ccc2c(=O)n1Cc1cc(C(=O)NC2CC2)n(C)n1`, the “%Inh” value in the assay with TRPM6 is on record as 0%; with TSSK1B it was 0%; in the assay on TSSK3, 0%; in the assay on TTK, 15%; in the assay on TXK it was 24%; in assay [1] it was 8%. Also, the “%Inh” value is recorded as 1% in assay [2], 0% in the assay on TYRO3, 0% in the assay on ULK1 and 6% with ULK2.
Turning to `COc1cc2ncn(-c3cc(OCCCc4ccccc4)c(C(N)=O)s3)c2cc1OC` [GSK205189], the “%Inh” value in the assay on TRPM6 is given as 0%; with TSSK1B, 0%; in the assay with TSSK3 it was 10%; in the assay with TTK it was 12%; with TXK, 0%; in assay [1], 0%. The “%Inh” value in assay [2] was determined as 0%; in the assay on TYRO3, 0%; in the assay on ULK1, 2%; with ULK2, 0%.
Regarding `Cc1c(Cn2c(C)nn3c(=O)cc(N4CCO[C@H](C)C4)nc23)cccc1C(F)(F)F` [GSK2373690], the “%Inh” value in the assay on TRPM6 is 0%; with TSSK1B it was 0%; in the assay on TSSK3, 14%; in the assay on TTK, 0%; in the assay on TXK, 3%; in assay [1], 0%. Moreover, the “%Inh” value in assay [2] came out at 0%; in the assay with TYRO3, 22%; with ULK1 it was 14%; in the assay with ULK2, 0%.
`COc1ccc(-c2coc3ccc(-c4nnc(SCc5cccc(C#N)c5)o4)cc23)cc1`: the “%Inh” value in the assay with TRPM6 was 0%; in the assay with TSSK1B it was 0%; in the assay with TSSK3, 0%; with TTK it was 6%; in the assay on TXK, 2%; in assay [1] it was 10%. The “%Inh” value in [2] came out at 0%; in the assay on TYRO3, 0%; with ULK1, 0%; in the assay with ULK2 it was 5%.
